Growth data for 13 compounds are collected here from PubChem BioAssay (NCI).

This is part of a sample that, as a whole, favours compounds with a hit. Of some 83,000 tested, about 20% had one in any assay.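 96-well plates, one dose, 48 hours. Percent growth reported; active if below 10.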 A number with no mark means an inactive call. Active and inactive are the calls of the source.

Some test systems named below: HCT-15 colon; HT29 colon; SNB-75 CNS; SNB-19 CNS; U251 CNS; PC-3 prostate; SK-MEL-5 melanoma; UACC-62 melanoma; LOX IMVI melanoma; SK-MEL-28 melanoma.
What all share (assay): NCI-60 one-dose screen, 48 h (100 = growth as untreated, 0 = no growth, -100 = all killed)
Details in all cases: 10 µM unless noted

For `O=C(c1ccc(Cl)cc1)C1[C@H](c2ccccc2Cl)[C@@H](c2ccccc2)NC12C(=O)Nc1ccc(Cl)cc12` (stereo not given in full), the growth in the experiment with HCT-15 colon is -81% (active); with HT29 colon, -81.6% (active); in the experiment on SNB-75 CNS, -16.4% (active); in the experiment with SNB-19 CNS, -28.4% (active); with U251 CNS, -73.3% (active); in the experiment with PC-3 prostate, -24.8% (active). The growth in the experiment with SK-MEL-5 melanoma was -98.1% (active); in the experiment with UACC-62 melanoma, -59.9% (active); in the experiment on LOX IMVI melanoma, -100% (active); with SK-MEL-28 melanoma, -80.1% (active).
As to `N/C(=N\c1nc2ccccc2s1)NC(=O)Nc1ccccc1F`, the growth with HCT-15 colon is 25.7%; in the experiment on HT29 colon, 5.46% (active); in the experiment with SNB-75 CNS, -0.749% (active); in the experiment with SNB-19 CNS, 28.9%; in the experiment with U251 CNS, 11.2%; in the experiment on PC-3 prostate, 33.3%. Moreover, the growth with SK-MEL-5 melanoma was -0.0152% (active); in the experiment on UACC-62 melanoma it was 25.3%; in the experiment with LOX IMVI melanoma, 27%; with SK-MEL-28 melanoma, 57.3%.
As for `COc1ccc(NC2=C(I)C(=O)C(C)=C(C)C2=O)cc1`, the growth with HCT-15 colon was 64.3%; in the experiment with HT29 colon, 101%; in the experiment on SNB-75 CNS, 86.3%; in the experiment on SNB-19 CNS it was 81.2%; in the experiment with U251 CNS, 25.9%; in the experiment on PC-3 prostate it was 10.2%. Moreover, the growth is -44.6% (active) with SK-MEL-5 melanoma, 33.3% with UACC-62 melanoma, 2.42% (active) in the experiment with LOX IMVI melanoma and 52.6% in the experiment with SK-MEL-28 melanoma.
On to `OCCn1cc(-c2nc3ccc4[nH]ncc4c3c3c2CCCC3)cn1`, for which the growth with HCT-15 colon is 26.4%; with HT29 colon, 19.7%; in the experiment with SNB-75 CNS, 20%; in the experiment on SNB-19 CNS, 59.3%; in the experiment with U251 CNS, 51.2%; in the experiment with PC-3 prostate, 67.4%. For the same compound, the growth in the experiment with SK-MEL-5 melanoma is 22.3%; in the experiment with UACC-62 melanoma, 27.9%; in the experiment with LOX IMVI melanoma, 25.4%; with SK-MEL-28 melanoma it was 59.3%.
Consider `O=c1[nH]c2ccccc2cc1CSc1ccccc1Nc1nccc(-c2ccc3c(c2)OCO3)n1`, for which the growth with HCT-15 colon is 95.1%; with HT29 colon, 94.4%; in the experiment on SNB-75 CNS it was 9.83% (active); with SNB-19 CNS, 63.1%; with U251 CNS, 51.3%; with PC-3 prostate, 79.2%. For the same compound, the growth in the experiment with SK-MEL-5 melanoma is 87.2%; with UACC-62 melanoma it was 68.5%; with LOX IMVI melanoma, 76.5%; in the experiment with SK-MEL-28 melanoma, 83%.
For the compound `CC[C@]12C=CCN3CC[C@@]4(c5ccc(OC)cc5N(C)[C@H]4[C@@](O)(C(=O)OC)[C@@H]1OC(=O)CCC[P+](c1ccc(OC)cc1)(c1ccc(OC)cc1)c1ccc(OC)cc1)[C@@H]32`, the growth is -86.3% (active) in the experiment on HCT-15 colon; -84.3% (active) in the experiment on HT29 colon; -34% (active) in the experiment with SNB-75 CNS; -96.7% (active) with SNB-19 CNS; -93.7% (active) in the experiment on U251 CNS; -78.8% (active) in the experiment with PC-3 prostate. Also, the growth in the experiment on SK-MEL-5 melanoma is -99.6% (active); with UACC-62 melanoma it was -97.1% (active); in the experiment on LOX IMVI melanoma, -96.4% (active); in the experiment with SK-MEL-28 melanoma, -96.3% (active).
With `Cn1cc(-c2cc3nc(-c4cn(C)c5ncc(Br)cc45)cc(N)n3n2)c2cc(F)ccc21`, the growth was 8.7% (active) in the experiment on HCT-15 colon; -28.5% (active) in the experiment with HT29 colon; 24.9% with SNB-75 CNS; 58.3% in the experiment with SNB-19 CNS; -26.1% (active) in the experiment on U251 CNS; 19.2% in the experiment with PC-3 prostate. In addition, the growth was 40.4% in the experiment on SK-MEL-5 melanoma, -7.29% (active) in the experiment on UACC-62 melanoma, -69.7% (active) in the experiment with LOX IMVI melanoma and 22.6% with SK-MEL-28 melanoma.
On to `COc1cccc(/C=C/c2nc3ccccc3c(=O)n2CC(=O)Nc2ccccc2)c1`, for which the growth with HCT-15 colon was 67.8%; in the experiment with HT29 colon, 58.5%; with SNB-75 CNS it was -35.9% (active); in the experiment with SNB-19 CNS it was 40.4%; in the experiment on U251 CNS, 7.15% (active); with PC-3 prostate it was 76.1%. The growth in the experiment with SK-MEL-5 melanoma was 73.6%; in the experiment on UACC-62 melanoma it was 67.2%; with LOX IMVI melanoma, 26.8%; in the experiment with SK-MEL-28 melanoma, 76.5%.
With `Fc1ccc(F)c(CNc2nc(SCCN3CCOCC3)nc3c2cnn3CC(Cl)c2ccc(Br)cc2)c1` (stereo not given), the growth with HCT-15 colon was -17.6% (active); with HT29 colon, -49.7% (active); in the experiment on SNB-75 CNS it was 56.3%; in the experiment on SNB-19 CNS, 42.2%; in the experiment on U251 CNS, 26.7%; with PC-3 prostate, 25.2%. For the same compound, the growth in the experiment with SK-MEL-5 melanoma is -12.9% (active); in the experiment on UACC-62 melanoma, -1.48% (active); in the experiment on LOX IMVI melanoma it was -7.7% (active); in the experiment on SK-MEL-28 melanoma, 32.3%.
In the case of `Cc1ccc(S(=O)(=O)N(CCn2ccnc2[N+](=O)[O-])CCn2ccnc2[N+](=O)[O-])cc1`, the growth was 103% in the experiment with HCT-15 colon; 112% with HT29 colon; 96% in the experiment with SNB-75 CNS; 101% in the experiment with SNB-19 CNS; 102% in the experiment on U251 CNS; 94.9% with PC-3 prostate. Further, the growth in the experiment with SK-MEL-5 melanoma was 99.3%; with UACC-62 melanoma it was 94%; in the experiment with LOX IMVI melanoma, 102%; in the experiment with SK-MEL-28 melanoma, 106%.
With `COc1ccc(SC2c3cc(OC)ccc3Oc3nc(N)c(C#N)c(N)c32)cc1` (stereo not given), the growth in the experiment on HCT-15 colon was 80.5%; in the experiment on HT29 colon, 97.4%; with SNB-75 CNS it was 49.6%; with SNB-19 CNS it was 71.7%; in the experiment on U251 CNS, 65.3%; in the experiment with PC-3 prostate it was 42.4%. Further, the growth in the experiment with SK-MEL-5 melanoma is 60.4%; with UACC-62 melanoma, 65.5%; with LOX IMVI melanoma, 5.16% (active); in the experiment with SK-MEL-28 melanoma, 111%.
Take `COc1ccc(Nc2ncnc3sc4c(c23)CCN(Cc2ccccc2)C4)cc1`: the growth in the experiment with HCT-15 colon is 74.9%; in the experiment with HT29 colon, 98.1%; in the experiment on SNB-75 CNS, 89.2%; in the experiment on SNB-19 CNS, 90.8%; in the experiment on U251 CNS, 88.9%; in the experiment with PC-3 prostate, 68.8%. Moreover, the growth in the experiment on SK-MEL-5 melanoma is 70.4%; in the experiment on UACC-62 melanoma it was 43.5%; in the experiment with LOX IMVI melanoma, 52.2%; with SK-MEL-28 melanoma, 99.8%.
For the compound `Nc1cc(-c2c[nH]c3ccc(F)cc23)nc2cc(-c3c[nH]c4ccccc34)nn12`, the growth with HCT-15 colon is -61.2% (active); in the experiment on HT29 colon it was -42.8% (active); in the experiment on SNB-75 CNS it was 66.2%; in the experiment on SNB-19 CNS it was -19.1% (active); in the experiment with U251 CNS it was -19.1% (active); with PC-3 prostate, 10.3%. The growth in the experiment on SK-MEL-5 melanoma is -4.35% (active); with UACC-62 melanoma, -8.04% (active); in the experiment on LOX IMVI melanoma, -83.9% (active); in the experiment on SK-MEL-28 melanoma, -33.9% (active).
